Measurements reported in PubChem BioAssay AID485284 (NMMLSC, 2010).
Measured potencies and affinities stand elsewhere.

Assay: loss of vesicle association with mouse CD8+ T cells – mouse 2C CD8+ T cells, flow cytometry, dose response (AID 485284);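 note: drosophila derived vesicles carrying Ld MHC with QL9 peptide plus B7-1 and ICAM-1; vesicle binding seen as anti-B7-1 PE fluorescence on CD8 gated cells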
Settings: 2C mouse CD8+ T cell-exosome binding; at 45 µM (top of the series)

Compared with Cc1ccc(S(=O)(=O)c2c(N)n(NC(=O)c3ccccc3C)c3nc4ccccc4nc23)cc1, Cc1ccc(C)c(-n2c3nc(=O)[nH]c(=O)c-3cc3cc([N+](=O)[O-])ccc32)c1 is higher in binding remaining, % of control: 100% for the first, 133% for the second.

Compared with O=C(NCC1CCCCC1)c1ccc(Cl)c(S(=O)(=O)N2CCOCC2)c1, O=C(Cc1ccc(S(=O)(=O)N2CCOCC2)s1)Nc1ccc(S(=O)(=O)N2CCCCC2)cc1 is lower in binding remaining, % of control: 111% for the first, 72.7% for the second.

First: CCOC(=O)N1CCN(C(=O)c2ccc(CS(=O)Cc3ccc(C)cc3)o2)CC1 (stereo unspecified)
Second: Cc1ccccc1C(=O)N1CCC(C(=O)Nc2ccc(C)c(S(=O)(=O)N3CCCCC3)c2)CC1
The binding remaining, % of control of the first is lower: 44.7% for the first, 134% for the second.

Going from Cc1ccc(C(C)n2cc(C(=O)NCCN3CCN(C)CC3)nn2)cc1 (stereo unspecified) to O=C(Cc1c(Cl)cccc1Cl)Nc1cccc(S(=O)(=O)N2CCOCC2)c1, the binding remaining, % of control falls from 144% to 112%.

Going from O=C(NC1CCCCCC1)C1CCN(S(=O)(=O)c2ccccc2)CC1 to COc1cc(CNCc2cccnc2)ccc1OCC(=O)NC1CCCCC1, the binding remaining, % of control falls from 137% to 128%.

Compared with CN(C)S(=O)(=O)N1CCN(S(=O)(=O)N(C)C)CC1, CCOC(=O)c1c(N2C(=O)CC(Sc3ccccc3C(=O)O)C2=O)sc2c1CCCC2 (stereo unspecified) is lower in binding remaining, % of control: 55.7% for the first, 41.4% for the second.

First: COc1ccc2c(c1)-c1c(sn(-c3ccc(OC)c(OC)c3)c1=S)C(C)(C)N2
Second: CCOC(=O)CSc1nnnn1-c1cc(OC)c(Cl)cc1OC
The binding remaining, % of control of the first is lower: 116% for the first, 136% for the second.

First: CC(C)(C)NC(=O)COc1ccc(CNCc2cccnc2)cc1
Second: COC(=O)c1ccc(OC(=O)CS(=O)c2ccccc2[N+](=O)[O-])cc1 (stereo unspecified)
The binding remaining, % of control of the first is lower: 90.5% for the first, 97.9% for the second.
